Growth data for 40 compounds are collected here from PubChem BioAssay (NCI).

This is part of a sample that, as a whole, favours compounds with a hit. Of some 83,000 tested, about 20% had one in any assay.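 The endpoint reported here, percent growth, reads 100 for growth as untreated, 0 for no net growth and -100 for all cells dead.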 Activity calls are given as the source filed them.

The test system of the assay is NCI-H23 lung. Nature of the assay: NCI-60 one-dose screen, 48 h (100 = growth as untreated, 0 = no growth, -100 = all killed). To be noted: 10 µM unless noted. The protocol: Growth inhibition of the NCI-H23 human Non-Small Cell Lung tumor cell line is measured as a screen for anti-cancer activity. Cells are grown in 96 well plates and exposed to the test compound for 48 hours. Compounds are tested at a single concentration, which is 10^-5 M for most compounds. The reported endpoint is percent growth (GI% or GIPRCNT), where numbers from 0 - 100% represent growth inhibition, and numbers from -100% - 0 represent cell death. For example, a value of 40 represents 60% growth inhibition. A value of 0 means no net growth occurred over the course of the experiment. A value of -40 indicates 40% of cells at the beginning of the experiment died by the end of the experiment. A value of -100 means all cells are dead at the end of the experiment.
NCI-60 Human Tumor Cell Lines Screen was performed using the standard one-dose NCI protocol, which is described in more detail at https://dtp.cancer.gov/discovery_development/nci-60/default.htm.
Compounds with GIPRCNT values below 10 were considered active. Activity score was based on GIPRCNT using the following formula: […]
Score is 0 for GIPRCNT values of 100 or above, 50 for GIPRCNT values of 0, and 100 for GIPRCNT values of -100.
With `O=C1C(Cl)=C(Nc2ccccn2)C(=O)c2ccccc21`, the growth was 40.5% (inactive). Consider `Cn1cnc2c(N3CCN(C(=O)OCc4ccc5c(Cl)cc(Cl)c(O)c5n4)CC3)nc(Cl)nc21`, for which the growth was 86.4% (inactive). In the case of `O=S(=O)(NCCNc1nccc(-c2c(-c3ccc(F)cc3)nc3sccn23)n1)c1ccc(F)cc1` it was 78.7% (inactive). As to `O=C1CS/C(=N\Nc2cc(=O)[nH]c3ccccc23)N1c1ccccc1`, the growth was 96.4% (inactive). `CCCCCCCCCCCCNC(=O)[C@H]1CSC(c2cc3ccccc3s2)N1` (stereo not given in full): the growth was -7.5% (active). Regarding `CC(=O)Nc1scc[n+]1Cc1ccccc1`, the growth is 88% (inactive). Consider `COc1ccc(CNCCCN2C(=O)c3ccc4c5c(ccc(c35)C2=O)C(=O)N(CCCNCCCCNCCCN)C4=O)c(OC)c1OC`, for which the growth was 23.1% (inactive). The result for `NC(=O)c1c(NC(=S)Nc2ccc(OC(F)(F)F)cc2)sc2c1CCC1(C2)OCCO1` reads 94.7% (inactive). For the compound `C=C[C@@H]1C[C@@H]2Cc3c(C)cc(C)cc3N1O2`, the growth is 95% (inactive).

`COc1cc2c(=O)n(C3CCCCCC3)c3c4cc[nH]c4ncc3c2cc1OC`: the growth is 77.1% (inactive).

In the case of `COc1ccc(S(=O)(=O)n2ccc(-c3ccc4c(c3)CCC(C)(C)O4)n2)cc1OC`, the growth was 56.1% (inactive).

In the case of `CC(C)(C)OC(=O)NC(CSCc1ccccc1)C(=O)ON1C(=O)CCC1=O` (stereo not given), the growth is 94.3% (inactive).

`CC(C)(C)n1cc(-c2ccnc(NCCCNS(=O)(=O)c3cccc(F)c3)c2)c(-c2cccc(O)c2)n1`: the growth was 66.5% (inactive).

As for `Cn1ncc2c(Sc3ccc(Cl)cc3)ncnc21`, the growth is 93.6% (inactive). Take `COc1ccc(C(=O)NC(=O)Nc2cc3c(cc2F)/C(=C/c2[nH]c(C)c(CCC(=O)O)c2C)C(=O)N3)c(F)c1`: the growth is 41.3% (inactive). Consider `O=C(Nc1cccc(-n2cc(-c3ccncc3)c(-c3ccc(Cl)c(O)c3)n2)c1)Nc1ccc(Cl)c(Cl)c1`, for which the growth is 13.5% (inactive). With `CCOC(=O)c1c(/N=C2\SC(=O)/C(=C\C(=O)OC)N2NC)sc2c1CCN(C(=O)OCC)C2`, the growth was 96.4% (inactive). In the case of `O=[N+]([O-])c1cc(Cl)c2[nH]c3c(Cl)cc([N+](=O)[O-])cc3c2c1` it was 9.08% (active); in that of `COc1ccc(C2=CC(c3cc(OC)c(OC)c(OC)c3)NC(=O)N2)cc1OC` (stereo not given), 27.3% (inactive); in that of `CN(C)c1cccc2c(S(=O)(=O)/N=C(\N)Nc3nc4ccccc4s3)cccc12`, 66.6% (inactive). The result for `Clc1ccc2c(NC3CCC(NC4CCCCC4)CC3)ccnc2c1` (stereo not given) reads 68.1% (inactive). In the case of `NNc1cccc(/C=C/c2ccccc2)cc1=O`, the growth was 73.1% (inactive). The result for `CN(C)CCCC(C#N)c1ccccc1` (stereo not given) reads 103% (inactive); that for `C=C[C@@H]1C[C@H](O)Cc2c(C)cc(C)cc2N1`, 97.6% (inactive); that for `C=CCSc1n[nH]c(-c2cccs2)n1`, 104% (inactive). Consider `CN(CCCCCl)P(=O)(OCc1ccc([N+](=O)[O-])o1)C(F)(F)C[C@H](NC(=O)CNC(=O)c1ccc(N=[N+]=[N-])cc1)C(=O)NCCc1ccc(O)cc1` (stereo not given in full), for which the growth is 99.4% (inactive). For the compound `O=C(Nc1cccc(-n2cc(-c3ccncc3)c(-c3ccc(Cl)c(O)c3)n2)c1)c1ccc(N2CCOCC2)c(C(F)(F)F)c1`, the growth was 61.3% (inactive).

For the compound `COc1cc(/C(C#N)=C/c2ccc3c(c2OC)OCO3)cc2c1OCO2`, the growth was 30.9% (inactive). In the case of `COc1ccc(C2CC(c3ccc(OC)cc3OC)=NN2c2ccc(S(N)(=O)=O)cc2)cc1` (stereo not given) it was 90.7% (inactive). As to `CN(CCCCN(C[C@H]1Cc2ncccc2CN1)[C@H]1CCCc2cccnc21)C1CCC(F)(F)CC1`, the growth is 107% (inactive).

With `CCN(CC)CCCNc1nccc2ccc(Cl)cc12`, the growth was 107% (inactive).

In the case of `COc1ccc(Nc2ncccc2C(=O)NCc2cn(Cc3cccc(Oc4ccccc4)c3)nn2)c(OC)c1`, the growth was 37.5% (inactive). For `CC1(C)C(=O)/C(=C\c2ccc(C(F)(F)F)cc2)C[C@]2(C)[C@H]3CC[C@@H]4[C@H]5[C@H](C(=O)/C=C/c6ccc(C(F)(F)F)cc6)CC[C@]5(CO)CC[C@@]4(C)[C@]3(C)CC[C@@H]12`, the growth was 100% (inactive). With `CC12CCCC(CC(=O)c3[nH]c4ccccc4c31)C2` (stereo not given), the growth was 33.5% (inactive). Turning to `O=C(O)Cc1cccc(=O)c(O)c1C(=O)O`, the growth was 108% (inactive).

For the compound `NC1=NC(SCc2ccccc2CCl)c2ncn(Cc3ccccc3CCl)c2N1` (stereo not given), the growth is 70.8% (inactive).

As for `CC1=NC2=CC=CC3=NC(C(Cl)(Cl)Cl)=NC(=N1)N23`, the growth was 59.9% (inactive). In the case of `CN(C)c1nc2c(N)ncnc2n1C1OC(CO)C(O)C1O` (stereo not given), the growth was 110% (inactive). For `S=c1[nH]nc(-c2cc3ccc2CCc2ccc(cc2)CC3)n1C1CC1`, the growth was 97.8% (inactive).

Consider `Clc1cccc(-c2cc(-c3ccc4c(c3)OCCO4)[nH]n2)c1`, for which the growth was 40% [25 µM] (inactive).
